The structures appear in SMILES notation. Results filed as inconclusive are left out. Entries that show only a call come without a potency. The source made the active and inactive calls. Calls come from the whole dose curve; as a rule, active = well fitted inhibition curve with a large enough effect; inconclusive = small, poorly fitted or top-dose-only effect; inactive = flat fitted curve, though single readings scatter.

Data on 5 molecules can be found in PubChem BioAssay (NCATS).

The first experiment relates to P93_24. As to the kind of experiment: qHTS profiling for inhibitors of Plasmodium falciparum proliferation (AID 504749). Note: nearly all actives have a fitted effect of over 60% in size. The note with it: P. falciparum in erythrocytes, SYBR Green DNA, 72 h; series mostly up to 28.7 µM. Summed up: (§1)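 Parasite proliferation within erythrocytes, 72 h exposure. Endpoint: SYBR Green I fluorescence after overnight lysis at room temperature. Controls: 0.29 uM artemisinin, DMSO.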
(qHTS replaces the single test concentration by a dilution series.)
For `CCCCc1ccc(C(=O)O)nc1`, the Potency result is “inactive”.
Same read-out and setting: as for `CCCN1CCC[C@H](c2cccc(O)c2)C1`, the entry is “inactive”; as for `CC(C)NC(C)Cc1ccc(I)cc1` (stereo not given), “inactive”; as for `NC(=O)CN1CC(O)CC1=O` (stereo not given), “inactive”.
The same measure, in the same setting: for `c1ccc(C2(c3ccccc3)CC2C2=NCCN2)cc1` (stereo not given) the value was “inactive”.

The next experiment relates to P94_40. The experiment is described as above. Conditions: P. falciparum in erythrocytes, SYBR Green DNA, 72 h; series mostly up to 28.7 µM. The method in brief: as §1
For the molecule `CCCCc1ccc(C(=O)O)nc1`, the Potency entry is “inactive”.
On the same count and under the same terms, as for `CCCN1CCC[C@H](c2cccc(O)c2)C1`, the entry is “inactive”.
As to `CC(C)NC(C)Cc1ccc(I)cc1` (stereo not given), the Potency result is “inactive”.
On the same count and under the same terms, for `NC(=O)CN1CC(O)CC1=O` (stereo not given) the value was “inactive”; for `c1ccc(C2(c3ccccc3)CC2C2=NCCN2)cc1` (stereo not given), “inactive”.

The subject of the next experiment is PAD. The description is as above. The note with it: P. falciparum in erythrocytes, SYBR Green DNA, 72 h; series mostly up to 28.7 µM. Summed up:
as §1
With `CCCCc1ccc(C(=O)O)nc1`, the Potency entry was “inactive”.
Still for that read-out and setting: for `CCCN1CCC[C@H](c2cccc(O)c2)C1` the value was “inactive”; for `CC(C)NC(C)Cc1ccc(I)cc1` (stereo not given), “inactive”.
On the same count and under the same terms, for `NC(=O)CN1CC(O)CC1=O` (stereo not given) the value was “inactive”.
Still for that read-out and setting: as for `c1ccc(C2(c3ccccc3)CC2C2=NCCN2)cc1` (stereo not given), the entry is “inactive”.
